Several values for one entry are separate records, joined by “and”; a condition that tells them apart may be missing. Equal entries are not always repeated. Results filed as inconclusive are left out. Entries that show only a call come without a potency. A structure can be active in one record and inactive in another. Activity calls are given as the source filed them. The call rests on the fitted dose curve; in most records, active means well fitted curve in the direction sought with a large enough effect in the repeat runs; inconclusive means weak or mixed curves; inactive means no such curve, though single readings can be large; an effect the other way counts as inactive or inconclusive.
Tests used:
[1] = A CellTox Green Cytotoxicity Assay to monitor cytotoxicity in HEK293 cells - 40 hour (AID 1224871); details: CellTox Green fluorescence; series mostly up to 76.8 µM; further: nearly all actives have a fitted effect of over 45% in size; further: potency means the concentration at half of the fitted maximal effect
Method in brief: (§1)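 Nonlytic real-time cytotoxicity: HEK293 + CellTox Green reagent plated, 5 h preincubation, pintool compound addition (23 nL in DMSO), 37 C for 40 h, fluorescence measured at successive time points.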

[2] = qHTS RealTime-Glo MT Cell Viability Assay in HEK293 cells - 16 hour (AID 1224872); details: RealTime-Glo luminescence; series mostly up to 76.8 µM; further: nearly all actives have a fitted effect of over 50% in size; further: potency means the concentration at half of the fitted maximal effect
Method in brief: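 Assay medium contained NanoLuc luciferase plus cell-permeant prosubstrate, added with HEK293 cells at 600 cells/well. After 5 h at 37 C/5% CO2 compounds were added; plates stayed at 37 C for 40 h with serial luminescence reads.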

[3] = qHTS RealTime-Glo MT Cell Viability Assay in HepG2 cells - 8 hour (AID 1224873); details: RealTime-Glo luminescence; series mostly up to 76.8 µM; further: nearly all actives have a fitted effect of over 55% in size; further: potency means the concentration at half of the fitted maximal effect
Method in brief: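 HepG2 cells (600/well) mixed with RealTime-Glo MT reagent, settled 5 h at 37 C/5% CO2 before compound addition. Nonlytic NanoLuc luminescence from viable-cell prosubstrate reduction read repeatedly during 40 h treatment at 37 C.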

[4] = qHTS RealTime-Glo MT Cell Viability Assay in HEK293 cells - 40 hour (AID 1224874); details: RealTime-Glo luminescence; max response: stronger effect = lower value; further: nearly all actives have a fitted effect of over 50% in size; further: potency means the concentration at half of the fitted maximal effect
Method in brief: (§2)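 Cells were seeded together with NanoLuc luciferase and a prosubstrate that viable cells reduce to a luciferase substrate. After a 5 h incubation at 37 C/5% CO2, compounds were added and luminescence was measured repeatedly during 40 h of treatment.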

[5] = A CellTox Green Cytotoxicity Assay to monitor cytotoxicity in HEK293 cells - 24 hour (AID 1224875); details: CellTox Green fluorescence; series mostly up to 76.8 µM; further: nearly all actives have a fitted effect of over 45% in size; further: potency means the concentration at half of the fitted maximal effect
Method in brief: as §1

[6] = A CellTox Green Cytotoxicity Assay to monitor cytotoxicity in HepG2 cells - 16 hour (AID 1224876); details: CellTox Green fluorescence; series mostly up to 76.8 µM; further: nearly all actives have a fitted effect of over 45% in size; further: potency means the concentration at half of the fitted maximal effect
Method in brief: (§3)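 Read-out is fluorescence of a cyanine dye excluded from live cells that stains DNA of dead HepG2 cells, with signal proportional to cytotoxicity. Plates were read at 0, 8, 16, 24, 32 and 40 h after compound addition.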

[7] = qHTS RealTime-Glo MT Cell Viability Assay in HepG2 cells - 32 hour (AID 1224877); details: RealTime-Glo luminescence; series mostly up to 76.8 µM; further: nearly all actives have a fitted effect of over 55% in size; further: potency means the concentration at half of the fitted maximal effect
Method in brief: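 qHTS, HepG2, 600 cells/well, RealTime-Glo (NanoLuc + prosubstrate) added with cells; 5 h preincubation; DMSO compound addition; 37 C; luminescence at 0/8/16/24/32/40 h.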

[8] = A CellTox Green Cytotoxicity Assay to monitor cytotoxicity in HepG2 cells - 24 hour (AID 1224878); details: CellTox Green fluorescence; series mostly up to 76.8 µM; further: nearly all actives have a fitted effect of over 45% in size; further: potency means the concentration at half of the fitted maximal effect
Method in brief: as §3

[9] = A CellTox Green Cytotoxicity Assay to monitor cytotoxicity in HepG2 cells - 40 hour (AID 1224879); details: CellTox Green fluorescence; series mostly up to 76.8 µM; further: nearly all actives have a fitted effect of over 40% in size; further: potency means the concentration at half of the fitted maximal effect
Method in brief: as §3

[10] = qHTS RealTime-Glo MT Cell Viability Assay in HEK293 cells - 0 hour (AID 1224880); details: RealTime-Glo luminescence; series mostly up to 76.8 µM
Method in brief: as §2

| Compound | Potency [1] | Potency [2] | Potency [3] | Potency [4] | max response [4] | Potency [5] | Potency [6] | Potency [7] | Potency [8] | Potency [9] | outcome [10] |
| --- | --- | --- | --- | --- | --- | --- | --- | --- | --- | --- | --- |
| CC[N+]1(C)CCCC1 | inactive | inactive | inactive | 21.9 µM (active) | 3.6% (inactive) [middle of 4 runs] | inactive | inactive | inactive | inactive | inactive | inactive |
| Cc1cc(Cl)ccc1N | inactive and 38.9 µM (active) | inactive | inactive |  | 9.86% (inactive) and 3.76% (inactive) and 5.35% (inactive) |  | inactive and 38.9 µM (active) | inactive | inactive and 38.9 µM (active) | inactive and 38.9 µM (active) | inactive |
| CCCC[N+]1(C)CCCCC1 | inactive | inactive | inactive |  | -0.0247% (inactive) [middle of 5 runs] | inactive | inactive | inactive and 48.8 µM (active) | inactive | inactive | inactive |
| C[N+](C)(C)Cc1ccccc1 | inactive | inactive | inactive |  | 3.99% (inactive) and 18.8% (inactive) and -0.0813% (inactive) | inactive | inactive | inactive | inactive | inactive | inactive |
| Nc1ccc(-c2ccc(N)cc2)cc1 | inactive |  | inactive |  | -0.165% (inactive) and -5.77% (inactive) and -8.89% (inactive) | inactive | inactive | inactive | inactive | 48.4 µM (active) and inactive | inactive |
| CCCC[n+]1ccccc1 | inactive | inactive | inactive |  |  | inactive | inactive | inactive | inactive | inactive | inactive |
| COP(=O)(OC)OC=C(Cl)Cl | inactive | inactive | inactive |  | 12.8% (inactive) and 2.89% (inactive) and 15.7% (inactive) | inactive | inactive | inactive | inactive | inactive | inactive |
| COCC(=O)N(c1c(C)cccc1C)C(C)C(=O)OC (configuration not stated) | inactive | inactive | inactive |  | 7.37% (inactive) and 3.62% (inactive) and 0.316% (inactive) | inactive | inactive | inactive | inactive | inactive | inactive |
| C[C@]12CCC(=O)C=C1CC[C@@H]1[C@@H]2CC[C@]2(C)C(=O)CC[C@@H]12 | 48.2 µM (active) and inactive |  | inactive | 24.1 µM (active) and 24.5 µM (active) | -20.4% (inactive) | inactive | inactive | inactive | inactive | inactive and 49 µM (active) | inactive |
| Cc1cc(Cl)ccc1OCC(=O)O | inactive |  | inactive |  | 23.3% (inactive) and 12.2% (inactive) and 10.9% (inactive) | inactive | inactive | inactive | inactive | inactive | inactive |
| CCCCCCCCCCCCCCCCn1cc[n+](C)c1 | inactive and 19.7 µM (active) and 24.6 µM (active) |  | inactive and 49.1 µM (active) | 7.93 µM (active) and 4.4 µM (active) and 2.76 µM (active) | 12.2% (inactive) |  | inactive and 49.4 µM (active) and 39 µM (active) | inactive and 49.4 µM (active) and 34.8 µM (active) | inactive and 44 µM (active) and 24.6 µM (active) |  | inactive |
| CC[n+]1ccccc1 | inactive |  | inactive | 21.7 µM (active) | 9.29% (inactive) [middle of 4 runs] | inactive | inactive | inactive and 49.1 µM (active) | inactive | inactive | inactive |
| O=C(O)COc1ccc(Cl)cc1Cl | inactive | inactive | inactive |  | 5.16% (inactive) [middle of 6 runs] | inactive | inactive | inactive | inactive | inactive | inactive |
| CCCCCC[n+]1ccccc1 | inactive |  | inactive | 27.8 µM (active) [middle of 5 runs] | -3.16% (inactive) | inactive | inactive | inactive | inactive | inactive | inactive |
| O=C(O)c1ccccc1O | inactive | inactive | inactive |  | 2.39% (inactive) [middle of 5 runs] | inactive | inactive | inactive | inactive | inactive | inactive |
| CCCC[n+]1ccc(C)cc1 | inactive and 21.8 µM (active) | 34.5 µM (active) and inactive | inactive |  |  |  | inactive and 54.7 µM (active) | inactive | inactive and 48.7 µM (active) | inactive and 48.7 µM (active) | inactive |
| CCCC[n+]1cccc(C)c1 | inactive | inactive | inactive |  | 7.15% (inactive) [middle of 6 runs] | inactive | inactive | inactive and 55.7 µM (active) | inactive | inactive | inactive |
| Oc1ccccc1-c1ccccc1 | inactive | inactive | inactive |  | -9.5% (inactive) [middle of 4 runs] | inactive | inactive | inactive |  |  | inactive |
| CCOP(=S)(OCC)Oc1ccc2c(C)c(Cl)c(=O)oc2c1 | inactive |  | inactive | 12.4 µM (active) and 43.6 µM (active) | -24.9% (inactive) | inactive | inactive | inactive | inactive | inactive | inactive |
| CNC | inactive |  | inactive |  | 5.34% (inactive) and 10.3% (inactive) | inactive | inactive | inactive | inactive | inactive | inactive |
| O=c1nc(O)n(Cl)c(=O)n1Cl | inactive | inactive | inactive |  | 3.95% (inactive) and 2.22% (inactive) | inactive | inactive | inactive | inactive | inactive | inactive |
| CC[N+](CC)(CC)CC | inactive |  | inactive |  | 2.86% (inactive) and 1.18% (inactive) and -0.431% (inactive) | inactive | inactive | inactive | inactive | inactive | inactive |
| O=[N+]([O-])c1ccccc1O | inactive | inactive | inactive |  | 3.7% (inactive) and -2.87% (inactive) and 7.99% (inactive) | inactive | inactive | inactive | inactive | inactive | inactive |
| CCCC[n+]1ccccc1C | inactive | inactive | inactive |  | 0.73% (inactive) [middle of 6 runs] | inactive | inactive | inactive | inactive | inactive | inactive |
| CCCC[N+]1(C)CCCC1 | inactive |  | inactive |  | 0.73% (inactive) [middle of 7 runs] | inactive | inactive | inactive | inactive | inactive | inactive |
| CCCn1cc[n+](C)c1 | inactive | inactive | inactive |  | 9.61% (inactive) and -4.66% (inactive) and 2.37% (inactive) | inactive | inactive | inactive | inactive | inactive | inactive |
| Nc1ccccc1 | inactive | inactive | inactive |  | -1.34% (inactive) [middle of 4 runs] | inactive | inactive | inactive | inactive | inactive | inactive |
| CCn1cc[n+](C)c1C | inactive | inactive | inactive |  | -4.04% (inactive) and 1.14% (inactive) and -16.1% (inactive) | inactive | inactive | inactive | inactive | inactive | inactive |
| CCCCCCCCCCCC(=O)O | inactive | inactive | inactive |  | 0.697% (inactive) and -0.0798% (inactive) and 0.587% (inactive) | inactive | inactive | inactive | inactive | inactive | inactive |
| CC(=O)[O][Hg][c]1ccccc1 | 433 nM (active) and 1.1 µM (active) and 213 nM (active) |  | 1.93 µM (active) and 1.74 µM (active) and 1.07 µM (active) | 306 nM (active) and 977 nM (active) and 213 nM (active) |  | 863 nM (active) and 1.38 µM (active) and 1.07 µM (active) | 1.72 µM (active) and 2.45 µM (active) and 1.51 µM (active) | 1.72 µM (active) and 1.95 µM (active) and 1.07 µM (active) | 1.93 µM (active) and 2.45 µM (active) and 1.34 µM (active) | 1.22 µM (active) and 1.95 µM (active) and 1.07 µM (active) | inactive |

From PubChem BioAssay (Tox21)
